{"source": "PubChem BioAssay (Tox21)", "note": "Results filed as inconclusive are left out. A call without a number means that no potency is given here. The source made the active and inactive calls. The call rests on the fitted dose curve; in most records, active means well fitted cell-killing curve with a large enough effect in the repeat runs; inconclusive means weak or mixed curves, or effect the other way; inactive means no such curve, though single readings can be large or run the other way. Potency means the concentration at half of the fitted maximal effect."}
{"test": "qHTS assay to identify small molecule agonists of the estrogen receptor alpha (ER-alpha) signaling pathway in the presence of an antagonist - cell viability counter screen (AID 1259386);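 further: cells exposed to compounds for 22 h at 37 °C before the viability read; nearly all actives have a fitted effect of over 30% in size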", "conditions": "VM7Luc4E2 viability, CellTiter-Fluor fluorescence, 22 h; series mostly up to 92.4 µM", "source_text": "National Center for Advancing Translational Sciences [NCATS]\nNIH Chemical Genomics Center [NCGC]\nU.S. Environmental Protection Agency [EPA]\nNational Institutes of Environmental Health Sciences [NIEHS]\nNational Toxicology Program [NTP]\nU.S. Food and Drug Administration [FDA]\nEstrogen receptor (ER), a member of nuclear hormone receptor plays an important role in development, metabolic homeostasis and reproduction. Two subtypes of ER, ER-alpha and ER-beta, have similar expression patterns with some uniqueness in both types. Endocrine disrupting chemicals (EDCs) and their interactions with steroid hormone receptors like ER causes disruption of normal endocrine function. Therefore, it is important to understand the effect of environmental chemicals in ER signaling pathway. For identifying ER agonists, VM7Luc4E2 cell line has been used in the current assay.\nVM7Luc4E2 cell line (provided by Denison MS, University of California) endogenously expresses full-length ER-alpha and is stably transfected with a plasmid containing four estrogen responsive elements (ERE) upstream of a luciferase reporter gene. This current screening for measuring luciferase reporter gene activity using VM7Luc4E2 cells against Tox21 10K library collection is a confirmation study on agonist mode screening in presence of ER-antagonist (ICI-182,780) at 10.0nM final concentration. The cytotoxicity of the compounds was tested in parallel by measuring the cell viability using CellTiter-Fluor assay system (Promega, Madison, WI) in the same wells.\nTox21 Assay Protocol Summary:\nVM7Luc4E2 cells were cultured in phenol red free assay medium containing 10% charcoal stripped FBS for 5 days prior to the assay. The cells were dispensed at 4,000 cells in 4uL of assay medium per well into white wall/solid-bottom 1536-well plates (Corning Life Sciences, Corning, NY) using a Multidrop Combi (Thermo Fisher Scientific Inc., Waltham, MA) dispenser. After the assay plates were incubated at 37C and 5% CO2 for 24hr, 1uL of 10.0nM (final concentration) ICI-182,780 or assay buffer was added using two separate tips of Flying Reagent Dispenser (FRD, Aurora Discovery, San Diego, CA). Then 23nL of compounds dissolved in DMSO at 15 concentrations and positive controls or DMSO only was transferred to the assay plates by a Pintool station (Wako, San Diego, CA). The assay plates were incubated at 37C and 5% CO2 for 22hr. After 21hr incubation at 37C, 1uL/well CellTiter-Fluor reagent (Promega Corporation, Madison, WI) was added to each well using FRD and after 1hr incubation at 37C and 5% CO2, the fluorescence signal was measured on ViewLux plate reader (PerkinElmer, Shelton, CT)."}
{"smiles": "OC[C@H]1O[C@@H](n2cnc3c(=S)nc[nH]c32)[C@H](O)[C@@H]1O", "Potency": "inactive"}
{"smiles": "CO/N=C(/C(=O)N[C@@H]1C(=O)N2C(C(=O)O)=C(COC(N)=O)CS[C@H]12)c1ccco1", "Potency": "inactive"}
{"smiles": "CC1(CN2CCC(n3c(=O)[nH]c4ccccc43)CC2)OCc2ccccc2-n2cccc21", "note": "(stereo not given)", "Potency": "inactive"}
{"smiles": "C=C(C)[C@@H]1CCC2=CCC[C@@H](C)[C@]2(C)C1", "Potency": "inactive"}
{"smiles": "CCOC(=O)[C@H](CCc1ccccc1)N[C@@H](C)C(=O)N(CC(=O)O)C1Cc2ccccc2C1", "Potency": "inactive"}
{"smiles": "CCOC(=O)c1ccc(C#Cc2ccc3c(c2)C(C)(C)CCS3)nc1", "Potency": "inactive"}
{"smiles": "c1ccc(C[n+]2cccc3ccccc32)cc1", "Potency": "inactive"}
{"smiles": "O=[N+]([O-])c1ccc(Nc2ccc(Nc3ccccc3)c(S(=O)(=O)O)c2)c([N+](=O)[O-])c1", "Potency": "54.5 µM (active)"}
{"smiles": "COC(=O)[C@H]1[C@H]2C[C@@H]3c4[nH]c5cc(OC)ccc5c4CCN3C[C@H]2C[C@@H](OC(=O)/C=C/c2ccc(O)c(OC)c2)[C@@H]1OC", "Potency": "inactive"}
{"smiles": "CC(C)(C)CC(=O)OCC(=O)[C@@]1(O)CC[C@H]2[C@@H]3CCC4=CC(=O)C=C[C@]4(C)[C@H]3[C@@H](O)C[C@@]21C", "Potency": "inactive"}
{"smiles": "O=C(O)CCCCCCCCCCCBr", "Potency": "inactive"}
{"smiles": "O=C=Nc1ccc(Cl)c(Cl)c1", "Potency": "inactive"}
{"smiles": "C=C(C)C(=O)OCCOCCOC(=O)C(=C)C", "Potency": "inactive"}
{"smiles": "Nc1nc2ccc([N+](=O)[O-])cc2s1", "Potency": "54.5 µM (active)"}
{"smiles": "C[C@@H]1CC(=O)NN=C1c1ccc(NN=C(C#N)C#N)cc1", "Potency": "26.6 µM (active)"}
{"smiles": "CC(O)c1ccccc1", "note": "(stereo not given)", "Potency": "inactive"}
{"smiles": "O=C1c2ccccc2C(=O)C1c1ccc(Br)cc1", "Potency": "inactive"}
{"smiles": "CCC1CO1", "note": "(stereo not given)", "Potency": "inactive"}
{"smiles": "CC1=C(CC=O)C(C)(C)CCC1", "Potency": "inactive"}
{"smiles": "CC(CCC(=O)O)C(=O)O", "note": "(stereo not given)", "Potency": "inactive"}
{"smiles": "CCC(OCCCOC)OC(C)=O", "note": "(stereo not given)", "Potency": "inactive"}
{"smiles": "C=C(C)CCCC(C)CCO", "note": "(stereo not given)", "Potency": "inactive"}
{"smiles": "C[C@@]12CCC[C@H]1[C@@H]1CC[C@H]3C[C@@H](O)CC[C@]3(C)[C@H]1CC2", "Potency": "inactive"}
{"smiles": "CC(=O)OCCN(CCOC(C)=O)c1ccc(N=Nc2ccc([N+](=O)[O-])cc2C#N)cc1", "Potency": "54.5 µM (active)"}
{"smiles": "Nc1ccc(N=Nc2ccccc2)c(N)c1", "Potency": "26.7 µM (active)"}
{"smiles": "CCOc1ccccc1O[C@H](c1ccccc1)[C@H]1CNCCO1", "Potency": "inactive"}
{"smiles": "CC(=O)Nc1cc(S(=O)(=O)O)cc2cc(S(=O)(=O)O)c(N=Nc3ccccc3)c(O)c12", "Potency": "17.2 µM (active)"}
{"smiles": "C=CC(C)(CCC=C(C)C)OC(=O)CC(C)C", "note": "(stereo not given)", "Potency": "inactive"}
{"smiles": "COc1ccccc1N1CCN(CC(O)COc2cccc3ccccc23)CC1", "note": "(stereo not given)", "Potency": "inactive"}
{"smiles": "CC(C)(c1ccccc1)c1ccccc1", "Potency": "inactive"}
{"smiles": "CCCCCCCC/C=C\\CCCCCCCCCCCC(=O)O", "Potency": "inactive"}
{"smiles": "CC[N+](CC)(CCNC(=O)C(=O)NCC[N+](CC)(CC)Cc1ccccc1Cl)Cc1ccccc1Cl", "Potency": "inactive"}
{"smiles": "C/C=C(/C(=C/C)c1ccc(O)cc1)c1ccc(O)cc1", "Potency": "inactive"}
{"smiles": "OCCN1CCN(CCCN2c3ccccc3Sc3ccc(Cl)cc32)CC1", "Potency": "inactive"}
{"smiles": "COC(=O)CS", "Potency": "inactive"}
{"smiles": "CCCCCCCCC(CCCCCC)C(=O)O", "note": "(stereo not given)", "Potency": "inactive"}
{"smiles": "CC(=O)c1ccc([N+](=O)[O-])cc1", "Potency": "inactive"}
{"smiles": "CCC(C)COC(=O)CC(C)C", "note": "(stereo not given)", "Potency": "inactive"}
{"smiles": "O=C1C(=O)c2ccccc2C(O)=C1C1CCC(c2ccc(Cl)cc2)CC1", "note": "(stereo not given)", "Potency": "inactive"}
{"smiles": "CN(C)CCC=C1c2ccccc2C=Cc2ccccc21", "Potency": "inactive"}
